Test results reported in PubChem BioAssay (NCATS).
Inconclusive results are not listed. Entries that show only a call come without a potency. Active and inactive are the calls of the source. The call rests on the fitted dose curve; tested in HEK293 reporter line.

Assay: qHTS for Inhibitors of the Functional Ribonucleoprotein Complex (vRNP) of Lassa (LASV) Arenavirus: LASV Primary Screen - GLuc reporter signal (AID 1347082); further: nearly all actives have a fitted effect of over 60% in size
Details: LASV minigenome vRNP, Gaussia luciferase reporter; series mostly up to 57.5 µM
Potency means the concentration at half of the fitted maximal effect.

SMILES	Potency
C#CCN[C@H](C)Cc1ccccc1	inactive
NCC(O)c1cc(O)c(O)cc1F (stereo unspecified)	inactive
NCCc1c[nH]c2ccc(C(N)=O)cc12	inactive
CC(N)Cc1c[nH]c2ccc(O)cc12 (stereo unspecified)	inactive
NNC(=O)c1ccc(O)cc1	inactive
C=CCN1CCC23c4c5ccc(O)c4O[C@H]2C(=O)CC[C@@]3(O)C1C5 (stereo partly specified)	inactive
NC(=O)COc1c(F)cc(SCCNS(=O)(=O)c2ccccc2)cc1F	inactive
CNc1ccc2oc(C[C@H]3O[C@@]4(CC[C@H]3C)O[C@H]([C@H](C)C(=O)c3ccc[nH]3)[C@H](C)C[C@H]4C)nc2c1C(=O)O	7.08 µM (active)
NNC(N)=O	inactive
Oc1ccc2c3c1O[C@H]1c4[nH]c5ccccc5c4C[C@@]4(O)C(C2)N(CC2CC2)CCC314 (stereo partly specified)	inactive
NC(CCCCCP(=O)(O)O)C(=O)O (stereo unspecified)	inactive
CCCN1CC[C@@H]2c3cc(O)ccc3CC[C@@H]21	inactive
OC1CCCCC1N1CCC(c2ccccc2)CC1 (stereo unspecified)	inactive
COC(=O)N1CCN(C(=O)Cc2ccc(Cl)c(Cl)c2)C(CN2CCCC2)C1 (stereo unspecified)	inactive
Cc1[nH]c2ccc(O)cc2c1CCN	inactive
NC(=O)c1ccc(OCC(O)CN2CC=C(c3ccc(F)cc3)CC2)cc1 (stereo unspecified)	inactive
CCCN(CCC)[C@H]1CCc2c(F)ccc(O)c2C1	inactive
Cc1o[nH]c(=O)c1CC(N)C(=O)O (stereo unspecified)	inactive
CN(C(=O)Cc1ccc(Cl)c(Cl)c1)C(CN1CCCC1)c1cccc(OCC(=O)O)c1 (stereo unspecified)	inactive
Cc1cc([C@@H]2CCCN2C)on1	inactive
C[N+]1(C)CCc2cc3c(cc2[C@H]1[C@@H]1OC(=O)c2c1ccc1c2OCO1)OCO3	inactive
